The values that follow come from PubChem BioAssay (EPA / NIEHS).

Each structure is given as a SMILES string. Results filed as inconclusive are left out. Activity calls are given as the source filed them. Rule for the calls, unless noted: active = hit-call score of the fitted dose curve at least 0.9, where 1 is the maximum; inactive = score below 0.9.

One experiment is described as follows: STM_H9_CystineISnorm_perc: Stemina devTOX quickPredict H9 human embryonic stem cell (hESC)-based Assay for Cystine (CYSS) Metabolite Biomarker, Normalized (AID 2283713). The gist of the method:
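Secreted cystine was measured by UPLC-HRMS in H9 hESC medium after 72h compound exposure with 24-hourly replenishment. Values are standard-normalized areas relative to 0.1% DMSO.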
One may read the AC50 as the concentration giving half of the maximal activity seen. Take `O=C(Nc1ccccc1)Nc1cnns1`: the AC50 is 58.7 µM (active).

Regarding `O=C(O)C(F)(F)C(F)(F)C(F)(F)C(F)(F)C(F)(F)C(F)(F)C(F)(F)F`, the outcome was inactive. In the case of `C#CCN1C(=O)COc2cc(F)c(N3C(=O)C4=C(CCCC4)C3=O)cc21`, the AC50 is 79.6 µM (active). In the case of `O=S(=O)(O)C(F)(F)C(F)(F)C(F)(F)C(F)(F)C(F)(F)C(F)(F)C(F)(F)C(F)(F)F`, the outcome was inactive. As for `Oc1cc(Cl)ccc1Oc1ccc(Cl)cc1Cl`, the AC50 is 81.2 µM (active). For `CCC(C)Nc1c([N+](=O)[O-])cc(C(C)(C)C)cc1[N+](=O)[O-]` (stereo unspecified), the result was inactive. As for `CC1(C)C(C=C(Cl)Cl)C1C(=O)OC(C#N)c1ccc(F)c(Oc2ccccc2)c1` (stereo unspecified), the result was inactive. Regarding `CC(C)(C)C(O)/C(=C\c1ccc(Cl)cc1Cl)n1cncn1` (stereo unspecified), the concentration at half-maximal activity (AC50) was 79.6 µM (active). As for `O=S1OCC2C(CO1)C1(Cl)C(Cl)=C(Cl)C2(Cl)C1(Cl)Cl` (stereo unspecified), the half-maximal activity concentration (AC50) is 82 µM (active).

For `CCOC1Oc2ccc(OS(C)(=O)=O)cc2C1(C)C` (stereo unspecified), the AC50 is 83 µM (active). In the case of `CC(C)OC(=O)Nc1cccc(Cl)c1`, the AC50 is 11.1 µM (active).

As for `CCC(C)(NC(=O)c1cc(Cl)c(C)c(Cl)c1)C(=O)CCl` (stereo unspecified), the concentration at half-maximal activity (AC50) was 23.9 µM (active). Take `Oc1ccc(Cl)cc1Cc1ccccc1`: the outcome was inactive. For the molecule `CC(C)(C)C(O)C(Oc1ccc(Cl)cc1)n1cncn1` (stereo unspecified), the AC50 is 20.4 µM (active). As to `O=C(NC(=O)c1c(F)cccc1F)Nc1ccc(OC(F)(F)C(F)OC(F)(F)F)c(Cl)c1` (stereo unspecified), the result was inactive.

A further experiment can be described thus: STM_H9_OrnCyssISnorm_ratio: Stemina devTOX quickPredict H9 human embryonic stem cell (hESC)-based Assay for Ornithine (ORN):Cystine (CYSS) Ratio (AID 2283714; active = hit-call score of the fitted dose curve at least 0.9, where 1 is the maximum). The gist of the method: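 Undifferentiated H9 hESCs were exposed to compound for 72h with media and chemical replaced every 24h. Final 24-h conditioned media were deproteinized and analysed by UPLC-HRMS. ORN and CYSS peak areas were normalized to C13 internal standards and the ratio taken versus 0.1% DMSO.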
As for `O=C(Nc1ccccc1)Nc1cnns1`, the AC50 is 58.3 µM (active).

For the molecule `C#CCN1C(=O)COc2cc(F)c(N3C(=O)C4=C(CCCC4)C3=O)cc21`, the half-maximal activity concentration (AC50) is 93 µM (active). For `O=S(=O)(O)C(F)(F)C(F)(F)C(F)(F)C(F)(F)C(F)(F)C(F)(F)C(F)(F)C(F)(F)F`, the outcome was inactive.

Take `Oc1cc(Cl)ccc1Oc1ccc(Cl)cc1Cl`: the AC50 is 75.8 µM (active). Regarding `CC(C)(C)C(O)/C(=C\c1ccc(Cl)cc1Cl)n1cncn1` (stereo unspecified), the concentration at half-maximal activity (AC50) was 74.4 µM (active). Take `O=S1OCC2C(CO1)C1(Cl)C(Cl)=C(Cl)C2(Cl)C1(Cl)Cl` (stereo unspecified): the AC50 is 77.1 µM (active).

On to `CCOC1Oc2ccc(OS(C)(=O)=O)cc2C1(C)C` (stereo unspecified), for which the AC50 is 84.3 µM (active). Same read-out and setting: the value for `CC(C)OC(=O)Nc1cccc(Cl)c1` was 11.7 µM (active); that for `CCC(C)(NC(=O)c1cc(Cl)c(C)c(Cl)c1)C(=O)CCl` (stereo unspecified) was 22.9 µM (active). For the molecule `Oc1ccc(Cl)cc1Cc1ccccc1`, the result was inactive.

As for `CC(C)(C)C(O)C(Oc1ccc(Cl)cc1)n1cncn1` (stereo unspecified), the AC50 is 28.3 µM (active).
